# Laboratory results as given in PubChem BioAssay (Tox21).
# Unmarked numbers belong to inactive results. Inconclusive results are not listed. A call without a number means that no potency is given here. Active and inactive are the calls of the source. Unless noted, calls come from the whole dose curve; as a rule, active = well fitted curve in the direction sought with a large enough effect in the repeat runs; inconclusive = weak or mixed curves; inactive = no such curve, though single readings can be large; an effect the other way counts as inactive or inconclusive.
# Key:
# [1] = target: Luciferin 4-monooxygenase (Photinus pyralis) (UniProt P08659); experiment: qHTS assay to identify small molecule inhibitors of firefly luciferase (AID 1224835); note: nearly all actives have a fitted effect of over 25% in size; note: potency is the fitted concentration of half-maximal effect
# Sequence of Luciferin 4-monooxygenase (Photinus pyralis) (P08659 whole entry, looked up): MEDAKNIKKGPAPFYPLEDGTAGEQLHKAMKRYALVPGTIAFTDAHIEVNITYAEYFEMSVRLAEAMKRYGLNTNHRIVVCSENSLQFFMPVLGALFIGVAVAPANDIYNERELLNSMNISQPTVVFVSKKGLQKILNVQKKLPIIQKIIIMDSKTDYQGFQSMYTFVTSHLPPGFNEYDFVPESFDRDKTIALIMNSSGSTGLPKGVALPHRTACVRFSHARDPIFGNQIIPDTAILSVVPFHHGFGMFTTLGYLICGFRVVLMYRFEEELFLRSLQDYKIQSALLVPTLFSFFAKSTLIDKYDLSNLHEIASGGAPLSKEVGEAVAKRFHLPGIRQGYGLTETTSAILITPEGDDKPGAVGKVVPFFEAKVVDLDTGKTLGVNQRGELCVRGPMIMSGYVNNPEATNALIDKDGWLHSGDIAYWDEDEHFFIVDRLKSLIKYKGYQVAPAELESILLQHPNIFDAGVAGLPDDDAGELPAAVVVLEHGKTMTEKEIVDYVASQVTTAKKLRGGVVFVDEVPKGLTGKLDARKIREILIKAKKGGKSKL
# Method in brief: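 Biochemical qHTS: compounds run as interplate titrations against purified firefly enzyme, with D-luciferin and ATP each at its KM concentration. Light output recorded by CCD imaging.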
# [2] = qHTS assay to identify small molecule agonists of the constitutive androstane receptor (CAR) signaling pathway - cell viability counter screen (AID 1224836); note: nearly all actives have a fitted effect of over 45% in size; note: potency is the fitted concentration of half-maximal effect
# Method in brief: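 Counter screen multiplexed with the CAR reporter readout: HepG2 cells co-transfected with hCAR and the CYP2B6-2.2kb construct receive a 15-concentration compound series and 0.75 uM PK11195 (final), then CellTiter-Fluor fluorescence is read after 23 h.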
# [3] = target: Nuclear receptor subfamily 1 group I member 3 (Homo sapiens) (UniProt Q14994); experiment: qHTS assay to identify small molecule antagonists of the constitutive androstane receptor (CAR) signaling pathway (AID 1224838);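 note: HepG2 cells stably expressing hCAR with CYP2B6 luciferase reporter stimulated by CITCO; nearly all actives have a fitted effect of over 40% in size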; note: potency is the fitted concentration of half-maximal effect
# Sequence of Nuclear receptor subfamily 1 group I member 3 (Homo sapiens) (Q14994 whole entry, looked up): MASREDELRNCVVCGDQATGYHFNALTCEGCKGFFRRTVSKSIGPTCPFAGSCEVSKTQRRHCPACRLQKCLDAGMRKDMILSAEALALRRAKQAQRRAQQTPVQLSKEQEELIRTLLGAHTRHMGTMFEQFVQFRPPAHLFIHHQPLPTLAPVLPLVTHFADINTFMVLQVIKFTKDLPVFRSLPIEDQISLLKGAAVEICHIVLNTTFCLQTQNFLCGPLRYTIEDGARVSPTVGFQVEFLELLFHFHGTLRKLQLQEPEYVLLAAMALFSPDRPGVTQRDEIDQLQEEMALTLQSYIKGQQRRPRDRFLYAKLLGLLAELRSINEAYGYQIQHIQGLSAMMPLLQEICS
# Method in brief: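 Quantitative HTS in double-stable HepG2-CYP2B6-hCAR cells. After 4 h plating, cells get compound (15 concentrations) and CITCO at 50 nM final, incubate 24 h at 37 C, then ONE-Glo luminescence is read.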
# [4] = target: Nuclear receptor subfamily 1 group I member 3 (Homo sapiens) (UniProt Q14994); experiment: qHTS assay to identify small molecule agonists of the constitutive androstane receptor (CAR) signaling pathway (AID 1224839); note: nearly all actives have a fitted effect of over 15% in size; note: potency is the fitted concentration of half-maximal effect
# Method in brief: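 A 15-concentration quantitative screen uses HepG2 cells co-transfected stably with human CAR and CYP2B6-2.2kb reporter. Treatment lasts 24 h with 0.75 uM PK11195 final present; ONE-Glo luminescence is the signal.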
# [5] = qHTS assay to identify small molecule antagonists of the estrogen related receptor signaling pathway with the pleiotropic PPARgamma coactivator (PGC) from Tox21 10K library - cell viability counter screen (AID 1224840; active = well fitted cell-killing curve with a large enough effect in the repeat runs, not every such curve was filed as active; note: nearly all actives have a fitted effect of over 40% in size)
# Method in brief: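 Compounds in DMSO, alongside positive and negative controls, were pinned onto PGC/ERR cells (2,000 per well). Exposure lasted 17.5 hours at 37 C, followed by a 30-minute CellTiter-Fluor incubation and fluorescence reading.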
# [6] = qHTS assay to identify small molecule antagonists of the estrogen related receptor signaling pathway with the pleiotropic PPARgamma coactivator (PGC) from Tox21 10K library (AID 1224841; call rule not given here; note: actives are mostly falling curves and most rising ones were filed inactive; nearly all actives have a fitted effect of over 50% in size; note: potency is the fitted concentration of half-maximal effect)
# Method in brief: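 Compound exposure ran 18 hours at 37 C in PGC/ERR cells (2,000/well) that had first rested 6 hours in a 37 C/5% CO2 incubator. Luciferase activity was then detected with One-Glo after a 30-minute room-temperature step.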
# [7] = target: Thyrotropin receptor (Homo sapiens) (UniProt P16473); experiment: qHTS assay to identify small molecule agonists of the thyroid stimulating hormone receptor (TSHR) signaling pathway (AID 1224843; calls by dose curve; note: nearly all actives have a fitted effect of over 45% in size)
# Sequence of Thyrotropin receptor (Homo sapiens) (P16473 whole entry, looked up): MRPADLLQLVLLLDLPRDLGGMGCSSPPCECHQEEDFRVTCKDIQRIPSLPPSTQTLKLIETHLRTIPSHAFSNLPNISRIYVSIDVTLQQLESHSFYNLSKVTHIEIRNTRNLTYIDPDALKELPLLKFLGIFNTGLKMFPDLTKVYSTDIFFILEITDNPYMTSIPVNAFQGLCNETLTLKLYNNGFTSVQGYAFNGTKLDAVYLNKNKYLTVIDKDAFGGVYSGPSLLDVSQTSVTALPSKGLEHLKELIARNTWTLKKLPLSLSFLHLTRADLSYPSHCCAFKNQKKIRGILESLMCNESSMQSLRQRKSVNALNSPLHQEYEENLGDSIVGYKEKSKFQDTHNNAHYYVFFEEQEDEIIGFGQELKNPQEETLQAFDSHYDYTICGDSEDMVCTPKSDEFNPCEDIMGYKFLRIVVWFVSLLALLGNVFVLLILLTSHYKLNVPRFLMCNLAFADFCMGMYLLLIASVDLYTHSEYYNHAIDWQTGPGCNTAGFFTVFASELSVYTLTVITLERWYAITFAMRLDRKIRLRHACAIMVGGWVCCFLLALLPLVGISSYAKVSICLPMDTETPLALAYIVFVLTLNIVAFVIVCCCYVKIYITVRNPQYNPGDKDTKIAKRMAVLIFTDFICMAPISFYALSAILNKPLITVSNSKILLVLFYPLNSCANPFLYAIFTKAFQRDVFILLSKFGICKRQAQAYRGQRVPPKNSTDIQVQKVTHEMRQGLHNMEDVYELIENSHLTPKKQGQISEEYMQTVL
# Method in brief: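 TSHR-HEK293 cells in agonist mode, 30 min room-temperature step, then cAMP measured by competitive HTRF (cAMP-d2 with anti-cAMP cryptate) after 1 h at room temperature. Tested at 15 concentrations in triplicate.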
# [8] = qHTS assay to identify small molecule agonists of the hypoxia (HIF-1) signaling pathway - cell viability counter screen (AID 1224844; calls by dose curve; note: nearly all actives have a fitted effect of over 50% in size; note: potency is the fitted concentration of half-maximal effect)
# Method in brief: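 Luminescent ATP content (CellTiter-Glo, 30 min, room temperature) served as the viability measure in HRE-bla ME-180 cells exposed to compounds for 17 hrs in low-serum medium (0.5% dialyzed FBS).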
# [9] = qHTS assay to identify small molecule agonists of H2AX (AID 1224845; active = well fitted activation curve with a large enough effect in the signal ratio in the repeat runs, not every such curve was filed as active; the % refers to the signal ratio)
# Method in brief: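 Wild-type CHO-K1 cells, plated overnight, exposed 3hr at 37C to 15 concentrations (0.76% DMSO final). Lysed, then HTRF anti-pH2AX (S139) cryptate and anti-H2AX-d2 antibodies, 24 hr room temperature; 665/620 nm emission read.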
# [10] = qHTS assay to identify small molecule agonists of the hypoxia (HIF-1) signaling pathway (AID 1224846; active = well fitted activation curve with a large enough effect in the signal ratio in the repeat runs, not every such curve was filed as active; the % refers to the signal ratio)
# Method in brief: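 Measured by blue/green FRET after loading CCF4-AM: beta-lactamase expressed from a hypoxia response element in ME-180 cells. Test agents were delivered in DMSO and left 17 hrs; cells had been plated 5 hrs earlier in low-serum (0.5% dialyzed FBS) medium.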
# [11] = qHTS assay to identify small molecule agonists of H2AX - cell viability counter screen (AID 1224847; calls by dose curve; note: nearly all actives have a fitted effect of over 30% in size; note: potency is the fitted concentration of half-maximal effect)
# Method in brief: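 We seed wild-type CHO-K1 cells overnight, treat them for 3 hr at 37C with compounds in 15-concentration series, and quantify remaining viability by CellTiter-Glo luminescence.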
# [12] = qHTS assay to identify small molecule antagonists of the estrogen related receptor (ERR) signaling pathway from Tox21 library (AID 1224848); note: nearly all actives have a fitted effect of over 50% in size; note: potency is the fitted concentration of half-maximal effect
# Method in brief: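 ERR reporter cell line (from NTP) seeded 2,000 cells/well, rested 6 h at 37 C/5% CO2, then pin-dosed with compounds in DMSO. After 18 h at 37 C, ONE-Glo added; luminescence read after 30 min at room temperature.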
# [13] = qHTS RealTime-Glo MT Cell Viability Assay in HepG2 cells - 24 hour (AID 1224867); note: nearly all actives have a fitted effect of over 50% in size; note: potency is the fitted concentration of half-maximal effect
# Method in brief: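 Cells + NanoLuc/prosubstrate dispensed (600 cells/well) → 5 h at 37 C/5% CO2 → compounds in DMSO transferred → 40 h incubation at 37 C, luminescence read at 0, 8, 16, 24, 32, 40 h.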
# [14] = qHTS RealTime-Glo MT Cell Viability Assay in HEK293 cells - 32 hour (AID 1224868); note: nearly all actives have a fitted effect of over 50% in size; note: potency is the fitted concentration of half-maximal effect
# Method in brief: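 Tox21 10K qHTS, HEK293, 600 cells/well, RealTime-Glo reagent co-dispensed with cells; 5 h preincubation, compound by pintool, 37 C, luminescence at 0–40 h.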
# [15] = A CellTox Green Cytotoxicity Assay to monitor cytotoxicity in HEK293 cells - 0 hour (AID 1224869); note: nearly all actives have a fitted effect of over 50% in size
# Method in brief: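 Each value comes from one timepoint of a single continuous run in which HEK293 cells with CellTox Green were exposed to compound for up to 40 h at 37 C, dye fluorescence rising with cell death.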
# [16] = qHTS assay to identify small molecule antagonists of the estrogen related receptor (ERR) signaling pathway from Tox21 library - cell viability counter screen (AID 1224834); note: nearly all actives have a fitted effect of over 30% in size; note: potency is the fitted concentration of half-maximal effect
# Method in brief: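 Viability readout (CellTiter-Fluor fluorescence, 30 min at 37 C) multiplexed with the ERR assay; cells treated 17.5 h at 37 C with compounds delivered in DMSO.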
# [17] = qHTS assay to identify small molecule antagonists of the constitutive androstane receptor (CAR) signaling pathway - cell viability counter screen (AID 1224837); note: nearly all actives have a fitted effect of over 45% in size; note: potency is the fitted concentration of half-maximal effect
# Method in brief: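 Fluorescence from CellTiter-Fluor served as the viability signal. Human hepatoma HepG2 cells stably bearing hCAR and CYP2B6-2.2kb received compound plus CITCO (50 nM final) for 23 hr.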
# [18] = qHTS assay to identify small molecule agonists of the estrogen related receptor signaling pathway with the pleiotropic PPARgamma coactivator (PGC) from Tox21 10K library (AID 1224842); note: nearly all actives have a fitted effect of over 15% in size
# Method in brief: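 PGC/ERR reporter cell line, 2,000 cells per well, incubated 6 h at 37 C before 23 nL compound in DMSO was added. After 18 h at 37 C, One-Glo luminescence read following 30 min at room temperature.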
# [19] = qHTS assay to identify small molecule agonists of the estrogen related receptor (ERR) signaling pathway from Tox21 library (AID 1224849; calls by dose curve; note: nearly all actives have a fitted effect of over 15% in size); details: ERR reporter cell line, ONE-Glo luciferase, 18 h; at 92.4 µM (top of the series) unless noted
# Method in brief: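 We plated ERR reporter cells, waited 6 h, added compounds in DMSO by pin tool and incubated them 18 h at 37 C. ONE-Glo was then added and luminescence read after 30 min.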
SMILES,Potency [1],Potency [2],Potency [3],Potency [4],Potency [5],Potency [6],Potency [7],Potency [8],Potency [9],outcome [10],Potency [11],Potency [12],Potency [13],Potency [14],Potency [15],Potency [16],Potency [17],Potency [18],"activity change, positive = activation [19]"
Cc1ccc2c(c1[N+](=O)[O-])C(=O)c1ccccc1C2=O,inactive,6.73 µM (active),0.673 µM (active),inactive,inactive,inactive,inactive,inactive,inactive,inactive,inactive,inactive,inactive,0.958 µM (active),inactive,,,,
C[C@H](CS)C(=O)N1CCC[C@H]1C(=O)O,,inactive,inactive,inactive,inactive,,,inactive,inactive,,inactive,,inactive,inactive,inactive,inactive,inactive,,
CCN(CC)CCOc1ccccc1C(=O)CCc1ccccc1,inactive,inactive,inactive,26.6 µM (active),inactive,inactive,,,inactive,inactive,inactive,,inactive,12 µM (active),inactive,,,inactive,-25.9% [at 42.5 µM]
CCCCCCCCCCCCCOS(=O)(=O)O,,inactive,,,inactive,,inactive,,inactive,,inactive,,inactive,inactive,inactive,inactive,inactive,,
CN(C)CC/C=C1\c2ccccc2Sc2ccc(Cl)cc21,inactive,,,inactive,,inactive,inactive,,,,49.2 µM (active),,23.9 µM (active),23.9 µM (active),inactive,,,,
O[C@@H](CNC[C@H](O)[C@H]1CCc2cc(F)ccc2O1)[C@@H]1CCc2cc(F)ccc2O1,inactive,,,inactive,,33.5 µM (active),,23.9 µM (active),inactive,inactive,,,16.9 µM (active),19 µM (active),inactive,29.8 µM (active),,inactive,-67.5% [at 42.5 µM]
CCN(CC)C(=O)/C(C#N)=C/c1cc(O)c(O)c([N+](=O)[O-])c1,inactive,,inactive,inactive,,,inactive,inactive,,,inactive,,inactive,,inactive,26.6 µM (active),,,
O=C(c1ccccc1)c1ccc(O)cc1,,inactive,inactive,,inactive,inactive,,inactive,,inactive,,,inactive,inactive,inactive,69.4 µM (active),inactive,inactive,
COc1ccc(N)c([N+](=O)[O-])c1,inactive,inactive,inactive,inactive,inactive,,,inactive,,inactive,inactive,,inactive,inactive,inactive,,inactive,,
c1ccc(CCCc2ccncc2)cc1,,inactive,,,inactive,,,,inactive,inactive,,,inactive,inactive,inactive,inactive,inactive,,
CCCCCCCC(=O)Oc1c(Br)cc(C#N)cc1Br,inactive,inactive,inactive,inactive,inactive,43.1 µM (active),inactive,inactive,inactive,,,48.4 µM (active),inactive,38.8 µM (active),inactive,,inactive,inactive,-61.8%
CCCCCCCCCCCSCC(=O)O,,inactive,inactive,inactive,inactive,inactive,inactive,,inactive,inactive,inactive,,inactive,inactive,inactive,inactive,inactive,inactive,-19.7%
CCCc1nc2c(C)cc(-c3nc4ccccc4n3C)cc2n1Cc1ccc(-c2ccccc2C(=O)O)cc1,13.8 µM (active),inactive,inactive,inactive,inactive,,inactive,inactive,inactive,,inactive,,inactive,,inactive,,inactive,,
CC(C)COC(=O)COc1cc(Cl)c(Cl)cc1Cl,,inactive,inactive,inactive,inactive,inactive,,inactive,inactive,inactive,inactive,inactive,inactive,inactive,inactive,inactive,inactive,inactive,-0.133%
Nc1cccc2c(N)cccc12,39.9 µM (active),24.3 µM (active),inactive,24.3 µM (active),,,,,,inactive,inactive,,,,inactive,,24.3 µM (active),,
COC(=O)Nc1nc2ccc(C(=O)C3CC3)cc2[nH]1,19.5 µM (active),inactive,,,inactive,,inactive,,inactive,inactive,inactive,,inactive,,inactive,,inactive,,
Nc1ccc(N=Nc2ccc(N)cc2)cc1,4.48 µM (active),,inactive,inactive,,,inactive,,,inactive,inactive,,inactive,inactive,inactive,27.3 µM (active),,,
COc1cc(C(C)=O)ccc1OCCCN1CCC(c2noc3cc(F)ccc23)CC1,,,inactive,inactive,inactive,,inactive,,inactive,inactive,inactive,,,10.7 µM (active),inactive,,inactive,,
Cc1ccc(N(CC2=NCCN2)c2cccc(O)c2)cc1,inactive,inactive,inactive,inactive,inactive,,inactive,inactive,inactive,,inactive,,inactive,inactive,inactive,,inactive,,
CC(C)C(O)C(C)(C)CO (stereo not drawn),inactive,,8.91 µM (active),inactive,,1.78 µM (active),inactive,,,inactive,inactive,0.891 µM (active),inactive,0.801 µM (active),inactive,0.631 µM (active),,inactive,-71.7%
CNS(=O)(=O)c1cc(C(=O)N2CCC(CCN3C4CCC3CC(n3c(C)nc5ccccc53)C4)(c3cccc(F)c3)CC2)c(Cl)cc1F (stereo not drawn),inactive,,,,,,inactive,3.89 µM (active),inactive,,inactive,,,5.49 µM (active),inactive,13.7 µM (active),inactive,,
COc1cc(NCc2ccc3nc(N)nc(N)c3c2C)cc(OC)c1OC,inactive,inactive,0.0266 µM (active),inactive,inactive,0.075 µM (active),,inactive,,inactive,0.22 µM (active),0.0473 µM (active),inactive,0.0268 µM (active),inactive,,,inactive,-56.3% [at 42.5 µM]
CCCCCC,,inactive,inactive,inactive,inactive,,inactive,inactive,inactive,inactive,inactive,,inactive,inactive,inactive,inactive,inactive,,
C=CC(=O)O,,inactive,inactive,,inactive,,inactive,inactive,inactive,inactive,inactive,,inactive,inactive,inactive,inactive,inactive,,
Cc1cc(CCC(=O)OCCOCCOCCOC(=O)CCc2cc(C)c(O)c(C(C)(C)C)c2)cc(C(C)(C)C)c1O,inactive,inactive,inactive,inactive,inactive,,,inactive,inactive,inactive,inactive,,inactive,inactive,inactive,,inactive,,
